Data on 12 compounds can be found in the supplement of paper PMC12808144.

One assay concerns Mel-DCC-11. Kind of assay: cell viability relative to DMSO control (fraction of DMSO control); higher = less cytotoxic, active = 0.5 or less. The conditions noted are these: 1 µM; 120 h. The method in brief: (§1)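 Luminescence from ATPlite 1step was read after 120 h in 384-well plates carrying 315 approved anti-cancer drugs (TargetMol), acoustically pre-spotted to give 1 µM in duplicate. Cells were seeded in 40 µl per well: 2500/well NHEM-hTERT immortalized melanocytes and 1500/well patient-derived Mel-DCC-11 and Mel-DCC-11-R, its resistant subline, which was assayed alone and with 8 µM of its selecting drug. Viability was normalised to vehicle-treated controls and averaged across duplicate wells.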

Another assay deals with NHEM-hTERT. Described as above. To be noted: 1 µM; 120 h. In a few lines: as §1
Another assay deals with Mel-DCC-11-R. The assay is described as follows: cell viability relative to DMSO control (fraction of DMSO control); higher = less cytotoxic, active = 0.8 or less. The conditions noted are these: 1 µM, 120 h. The method in brief: as §1

Unmarked numbers belong to inactive results.

As for `COc1ccc(C[C@H](N)C(=O)N[C@H]2[C@@H](O)[C@H](n3cnc4c(N(C)C)ncnc43)O[C@@H]2CO)cc1.Cl.Cl` [Puromycin dihydrochloride], the cell viability in the assay with Mel-DCC-11 is 0.246 (active); with NHEM-hTERT it was 0.467 (active); with Mel-DCC-11-R (vemurafenib co-treatment 0 µM) it was 0.309 (active); in the assay on Mel-DCC-11-R (vemurafenib co-treatment 8 µM), 0.58 (active).
As for `Nc1c2ccccc2nc2ccccc12` [Aminacrine], the cell viability is 1.43 in the assay on Mel-DCC-11, 0.915 with NHEM-hTERT, 1.26 in the assay with Mel-DCC-11-R (vemurafenib co-treatment 0 µM) and 1.2 in the assay on Mel-DCC-11-R (vemurafenib co-treatment 8 µM).
For `Clc1ccc(C(c2ccccc2Cl)C(Cl)Cl)cc1` (centres undefined) [Mitotan], the cell viability in the assay with Mel-DCC-11 is 0.903; in the assay on NHEM-hTERT, 0.958; in the assay with Mel-DCC-11-R (vemurafenib co-treatment 0 µM) it was 1; in the assay on Mel-DCC-11-R (vemurafenib co-treatment 8 µM), 0.82.
As for `C#C[C@]1(O)CC[C@H]2[C@@H]3CCc4cc(OC5CCCC5)ccc4[C@H]3CC[C@@]21C` [Quinestrol], the cell viability in the assay on Mel-DCC-11 was 0.908; in the assay on NHEM-hTERT, 0.894; in the assay with Mel-DCC-11-R (vemurafenib co-treatment 0 µM), 0.953; in the assay with Mel-DCC-11-R (vemurafenib co-treatment 8 µM), 1.
For `CC(C)Cn1cnc2c(N)nc3ccccc3c21` [Imiquimod], the cell viability in the assay with Mel-DCC-11 was 0.985; in the assay on NHEM-hTERT it was 1.31; in the assay on Mel-DCC-11-R (vemurafenib co-treatment 0 µM), 0.897; in the assay with Mel-DCC-11-R (vemurafenib co-treatment 8 µM), 1.07.
Regarding `CC1CCC(C(C)C)C(O)C1` (racemic) [DL-Menthol], the cell viability with NHEM-hTERT was 0.973.
`COc1c2occc2cc2ccc(=O)oc12` [8-Methoxypsoralen]: the cell viability in the assay with Mel-DCC-11 was 0.799; with NHEM-hTERT, 1.09; with Mel-DCC-11-R (vemurafenib co-treatment 0 µM), 1.05; in the assay on Mel-DCC-11-R (vemurafenib co-treatment 8 µM), 1.19.
With `CC1=C(/C=C/C(C)=C/C=C/C(C)=C\C(=O)O)C(C)(C)CCC1` [Isotretinoin], the cell viability was 1.16 with Mel-DCC-11, 1.04 with NHEM-hTERT, 0.938 with Mel-DCC-11-R (vemurafenib co-treatment 0 µM) and 1.3 in the assay with Mel-DCC-11-R (vemurafenib co-treatment 8 µM).
Consider `Nc1cccc2c1CN(C1CCC(=O)NC1=O)C2=O` (centres undefined) [Lenalidomide], for which the cell viability was 0.996 in the assay with Mel-DCC-11, 0.996 in the assay on NHEM-hTERT, 0.713 (active) with Mel-DCC-11-R (vemurafenib co-treatment 0 µM) and 1.01 in the assay on Mel-DCC-11-R (vemurafenib co-treatment 8 µM).
As for `Cc1ccc(Nc2nccc(N(C)c3ccc4c(C)n(C)nc4c3)n2)cc1S(N)(=O)=O` [Pazopanib], the cell viability in the assay on NHEM-hTERT is 0.893.
As to `C[C@]12CC[C@H](O)CC1=CC[C@@H]1[C@@H]2CC[C@]2(C)C(c3cccnc3)=CC[C@@H]12` [Abiraterone], the cell viability was 1.28 with Mel-DCC-11, 0.938 in the assay with NHEM-hTERT, 1.07 with Mel-DCC-11-R (vemurafenib co-treatment 0 µM) and 1.16 in the assay on Mel-DCC-11-R (vemurafenib co-treatment 8 µM).
As to `Nc1ccn([C@@H]2O[C@H](CO)[C@@H](O)C2(F)F)c(=O)n1` [Gemcitabine], the cell viability in the assay with NHEM-hTERT is 0.639.
